Results published in the supplement of paper PMC10849652.
Targets with a hit are over-represented here; the source holds about 7,900 in all. About 0.6% of all pairs of compound and target were hits. Values without a mark were called inactive.

Compound: c1cn2cc(-c3ccc4cn[nH]c4c3)nc(Nc3ccc(N4CCOCC4)cc3)c2n1 [entospletinib]
Test: log2 fold change, soluble protein after heating vs DMSO (PISA); higher = thermal stabilisation; K562 cells, 10 uM, 30 min; active = over 0.2 and 3.5 SD of the protein, either way, in both replicates (recomputed)
Outline: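 Values are thermal stability changes relative to control samples and are taken from duplicates. They are stated as log2 fold changes. Before quantification by TMTpro 16plex LC-MS/MS with equalised channel sums, K562 cells at 2×10^6 cells/mL were treated with 10 μM compound for 30 min, heated in aliquots for 3 min across 48°C-58°C, pooled, extracted in PBS with 0.5% NP-40 at 4°C, and centrifuged at 21,000xg for 90 min to give the soluble supernatant.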

UniProt Q00577, sequence (Q00577 whole entry, looked up): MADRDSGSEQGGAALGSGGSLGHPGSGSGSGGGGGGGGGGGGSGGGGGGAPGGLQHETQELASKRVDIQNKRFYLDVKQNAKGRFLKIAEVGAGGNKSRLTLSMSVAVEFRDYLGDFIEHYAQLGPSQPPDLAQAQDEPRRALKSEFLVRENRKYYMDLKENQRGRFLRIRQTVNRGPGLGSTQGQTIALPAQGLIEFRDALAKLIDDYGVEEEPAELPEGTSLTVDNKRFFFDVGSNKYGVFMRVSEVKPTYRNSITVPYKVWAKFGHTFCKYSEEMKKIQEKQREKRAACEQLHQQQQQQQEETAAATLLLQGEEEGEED
UniProt Q8NBL1, sequence (Q8NBL1 whole entry, looked up): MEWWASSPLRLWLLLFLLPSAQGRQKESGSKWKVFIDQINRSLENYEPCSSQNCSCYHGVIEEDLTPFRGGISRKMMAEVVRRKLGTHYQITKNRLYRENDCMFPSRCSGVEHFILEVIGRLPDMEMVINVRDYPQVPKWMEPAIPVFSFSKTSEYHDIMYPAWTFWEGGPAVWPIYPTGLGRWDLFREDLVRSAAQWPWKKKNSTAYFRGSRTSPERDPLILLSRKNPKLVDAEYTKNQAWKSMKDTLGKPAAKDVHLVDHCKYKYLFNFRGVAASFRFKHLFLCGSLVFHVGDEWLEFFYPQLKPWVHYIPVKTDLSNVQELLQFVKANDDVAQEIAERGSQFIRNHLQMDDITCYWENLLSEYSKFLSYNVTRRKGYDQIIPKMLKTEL
UniProt O75439, sequence (O75439 whole entry, looked up): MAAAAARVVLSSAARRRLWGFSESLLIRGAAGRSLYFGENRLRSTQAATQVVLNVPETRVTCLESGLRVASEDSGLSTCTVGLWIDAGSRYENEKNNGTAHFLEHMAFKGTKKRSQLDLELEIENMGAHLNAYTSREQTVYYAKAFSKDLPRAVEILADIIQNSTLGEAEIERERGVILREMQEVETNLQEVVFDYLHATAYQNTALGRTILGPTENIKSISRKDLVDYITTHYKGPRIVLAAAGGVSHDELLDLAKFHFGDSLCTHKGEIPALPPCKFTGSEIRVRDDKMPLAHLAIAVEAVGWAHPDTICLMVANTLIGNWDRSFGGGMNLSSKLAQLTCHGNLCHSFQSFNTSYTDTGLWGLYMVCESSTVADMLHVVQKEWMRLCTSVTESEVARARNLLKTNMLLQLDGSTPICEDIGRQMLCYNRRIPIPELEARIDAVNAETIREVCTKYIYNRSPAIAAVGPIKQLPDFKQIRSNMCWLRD
UniProt Q9BRX2, sequence (Q9BRX2 whole entry, looked up): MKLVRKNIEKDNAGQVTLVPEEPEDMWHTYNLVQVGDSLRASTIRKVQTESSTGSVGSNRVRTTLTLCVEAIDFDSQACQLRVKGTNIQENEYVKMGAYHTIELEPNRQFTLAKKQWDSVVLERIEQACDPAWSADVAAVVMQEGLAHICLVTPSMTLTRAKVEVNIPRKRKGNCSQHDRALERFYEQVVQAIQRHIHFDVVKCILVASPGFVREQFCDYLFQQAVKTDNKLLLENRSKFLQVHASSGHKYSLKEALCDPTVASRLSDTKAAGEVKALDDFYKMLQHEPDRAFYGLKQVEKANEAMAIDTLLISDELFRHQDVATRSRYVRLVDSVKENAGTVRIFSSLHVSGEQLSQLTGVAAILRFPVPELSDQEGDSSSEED
UniProt Q13200, sequence (Q13200 whole entry, looked up): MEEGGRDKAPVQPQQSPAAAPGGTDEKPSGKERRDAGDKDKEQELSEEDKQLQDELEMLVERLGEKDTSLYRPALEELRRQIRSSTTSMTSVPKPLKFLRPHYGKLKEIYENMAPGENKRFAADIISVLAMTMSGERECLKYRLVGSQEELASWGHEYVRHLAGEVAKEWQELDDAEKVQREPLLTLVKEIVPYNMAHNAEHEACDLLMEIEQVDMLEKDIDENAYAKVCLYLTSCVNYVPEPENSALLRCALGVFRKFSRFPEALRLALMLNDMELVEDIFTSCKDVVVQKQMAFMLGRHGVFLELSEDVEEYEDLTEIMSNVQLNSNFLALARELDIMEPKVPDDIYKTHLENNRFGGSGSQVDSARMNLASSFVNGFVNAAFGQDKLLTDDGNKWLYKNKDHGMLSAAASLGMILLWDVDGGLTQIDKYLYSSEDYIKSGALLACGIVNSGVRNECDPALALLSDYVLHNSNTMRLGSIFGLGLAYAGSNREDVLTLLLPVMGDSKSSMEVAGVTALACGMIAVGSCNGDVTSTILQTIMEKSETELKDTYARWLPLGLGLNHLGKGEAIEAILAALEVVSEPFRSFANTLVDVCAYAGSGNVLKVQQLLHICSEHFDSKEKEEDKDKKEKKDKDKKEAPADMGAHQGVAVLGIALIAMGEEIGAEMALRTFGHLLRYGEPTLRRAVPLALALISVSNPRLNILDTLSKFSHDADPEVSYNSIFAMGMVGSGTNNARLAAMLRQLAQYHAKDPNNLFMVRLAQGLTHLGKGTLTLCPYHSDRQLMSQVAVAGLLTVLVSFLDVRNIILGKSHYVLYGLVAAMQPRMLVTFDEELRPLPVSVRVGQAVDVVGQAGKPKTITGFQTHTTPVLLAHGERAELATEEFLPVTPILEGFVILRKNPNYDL
UniProt Q8WWY3, sequence (Q8WWY3 whole entry, looked up): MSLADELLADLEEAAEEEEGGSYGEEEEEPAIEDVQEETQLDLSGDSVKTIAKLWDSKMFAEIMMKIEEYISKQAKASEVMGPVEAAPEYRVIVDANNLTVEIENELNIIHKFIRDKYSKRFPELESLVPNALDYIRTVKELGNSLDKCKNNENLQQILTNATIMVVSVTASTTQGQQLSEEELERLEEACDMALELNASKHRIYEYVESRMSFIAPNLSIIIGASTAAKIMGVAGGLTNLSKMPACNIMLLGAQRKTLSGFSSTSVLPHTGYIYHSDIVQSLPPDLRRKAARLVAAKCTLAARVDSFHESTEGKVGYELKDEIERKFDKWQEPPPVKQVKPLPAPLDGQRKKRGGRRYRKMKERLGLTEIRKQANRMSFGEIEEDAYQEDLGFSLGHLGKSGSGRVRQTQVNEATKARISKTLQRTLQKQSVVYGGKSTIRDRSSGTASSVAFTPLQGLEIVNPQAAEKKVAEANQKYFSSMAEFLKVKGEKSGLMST
UniProt P42785, sequence (P42785 whole entry, looked up): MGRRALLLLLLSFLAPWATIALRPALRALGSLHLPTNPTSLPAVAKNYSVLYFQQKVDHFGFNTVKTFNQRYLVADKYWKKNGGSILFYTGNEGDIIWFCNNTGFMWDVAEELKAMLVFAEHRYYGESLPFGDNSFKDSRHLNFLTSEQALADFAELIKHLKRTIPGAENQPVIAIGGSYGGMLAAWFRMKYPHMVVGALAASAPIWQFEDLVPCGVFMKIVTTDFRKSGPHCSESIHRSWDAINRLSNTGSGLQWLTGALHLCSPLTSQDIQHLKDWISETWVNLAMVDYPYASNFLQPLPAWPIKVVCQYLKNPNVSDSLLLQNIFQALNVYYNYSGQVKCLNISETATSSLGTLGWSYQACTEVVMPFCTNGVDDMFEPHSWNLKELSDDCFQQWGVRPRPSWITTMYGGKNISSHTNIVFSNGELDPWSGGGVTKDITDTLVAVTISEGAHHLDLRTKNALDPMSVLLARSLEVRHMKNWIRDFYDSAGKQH
UniProt P62333, sequence (P62333 whole entry, looked up): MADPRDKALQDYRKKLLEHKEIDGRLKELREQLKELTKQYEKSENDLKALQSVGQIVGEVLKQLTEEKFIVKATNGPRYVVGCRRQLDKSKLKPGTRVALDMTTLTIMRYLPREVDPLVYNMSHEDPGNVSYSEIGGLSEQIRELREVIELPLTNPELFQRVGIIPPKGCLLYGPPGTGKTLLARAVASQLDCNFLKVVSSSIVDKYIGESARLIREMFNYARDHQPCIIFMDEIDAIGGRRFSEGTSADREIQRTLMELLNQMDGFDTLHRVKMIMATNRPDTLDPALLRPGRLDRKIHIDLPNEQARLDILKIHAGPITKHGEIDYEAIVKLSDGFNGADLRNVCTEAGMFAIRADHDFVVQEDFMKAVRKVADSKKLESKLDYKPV
UniProt Q15365, sequence (Q15365 whole entry, looked up): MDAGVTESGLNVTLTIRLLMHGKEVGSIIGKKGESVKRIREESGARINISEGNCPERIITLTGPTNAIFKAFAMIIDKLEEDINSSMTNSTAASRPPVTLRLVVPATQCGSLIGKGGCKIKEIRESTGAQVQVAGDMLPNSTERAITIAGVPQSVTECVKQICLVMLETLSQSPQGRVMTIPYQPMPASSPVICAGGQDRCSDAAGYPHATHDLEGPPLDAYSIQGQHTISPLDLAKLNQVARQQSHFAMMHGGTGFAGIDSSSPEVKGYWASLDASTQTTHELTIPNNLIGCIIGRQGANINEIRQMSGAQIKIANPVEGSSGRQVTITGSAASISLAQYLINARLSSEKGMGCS
UniProt Q15054, sequence (Q15054 whole entry, looked up): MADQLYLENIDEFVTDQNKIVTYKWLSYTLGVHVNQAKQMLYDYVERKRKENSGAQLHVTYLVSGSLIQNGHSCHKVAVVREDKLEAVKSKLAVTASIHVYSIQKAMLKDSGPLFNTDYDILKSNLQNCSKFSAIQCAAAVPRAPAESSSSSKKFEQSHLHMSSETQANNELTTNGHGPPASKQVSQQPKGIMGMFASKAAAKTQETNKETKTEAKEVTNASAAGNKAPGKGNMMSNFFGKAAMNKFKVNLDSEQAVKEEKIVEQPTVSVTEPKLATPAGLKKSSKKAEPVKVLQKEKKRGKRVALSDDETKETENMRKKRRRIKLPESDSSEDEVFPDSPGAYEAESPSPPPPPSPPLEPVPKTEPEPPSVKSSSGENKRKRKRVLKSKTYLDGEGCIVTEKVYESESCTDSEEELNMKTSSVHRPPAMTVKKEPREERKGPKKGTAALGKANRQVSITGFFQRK
UniProt Q8WUK0, sequence (Q8WUK0 whole entry, looked up): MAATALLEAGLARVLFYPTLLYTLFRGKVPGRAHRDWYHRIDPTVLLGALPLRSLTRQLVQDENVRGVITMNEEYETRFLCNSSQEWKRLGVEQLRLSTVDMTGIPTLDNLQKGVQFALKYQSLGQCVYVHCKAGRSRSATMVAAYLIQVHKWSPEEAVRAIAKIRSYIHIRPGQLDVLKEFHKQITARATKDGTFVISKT

Target	log2 fold change
PARP1 (UniProt P09874)	-0.092
POGLUT1 (UniProt Q8NBL1)	0.06
PSMC6 (UniProt P62333)	0.01
PTPMT1 (UniProt Q8WUK0)	-0.018
PRKAR2A (UniProt P13861)	0.088
PPP1CA (UniProt P62136)	0.037
PMPCB (UniProt O75439)	-0.043
PRKAA1 isoform 2 (UniProt Q13131)	-0.015
PCLAF (UniProt Q15004)	-0.132
PTGES3 (UniProt Q15185)	-0.005
PSPC1 (UniProt Q8WXF1)	0.034
PCGF2 (UniProt P35227)	0
PELO (UniProt Q9BRX2)	0.05
PRPF38A (UniProt Q8NAV1)	0.036
PCBP1 (UniProt Q15365)	-0.042
POLD3 (UniProt Q15054)	-0.054
PPP2R5B (UniProt Q15173)	-0.321
PURA (UniProt Q00577)	0.176
PSMD2 (UniProt Q13200)	-0.002
PGK2 (UniProt P07205)	-0.035
PDLIM7 (UniProt Q9NR12)	0.012
PRPF31 (UniProt Q8WWY3)	0.025
PRCP (UniProt P42785)	-0.062
PHLDB1 isoform 2 (UniProt Q86UU1)	-0.005
